Reference: PubChem BioAssay (NCATS)
Records with an inconclusive call do not appear. Calls of active or inactive are those of the source. Unless noted, calls come from the whole dose curve; as a rule, active = well fitted curve in the direction sought with a large enough effect; inconclusive = small, poorly fitted or top-dose-only effect, or another doubt; inactive = no such curve, though single readings can be large; an effect the other way counts as inactive or inconclusive.

How the values were obtained:
[1] = target: Lysosomal acid glucosylceramidase (Homo sapiens) (UniProt P04062); experiment: Glucocerebrosidase-p2 (AID 348; in the data active = potency below about 10 µM; note: potency is the fitted concentration of half-maximal effect); conditions: purified GBA, blue fluorogenic substrate, 40 min
Chain of Lysosomal acid glucosylceramidase (Homo sapiens) (P04062 whole entry, looked up): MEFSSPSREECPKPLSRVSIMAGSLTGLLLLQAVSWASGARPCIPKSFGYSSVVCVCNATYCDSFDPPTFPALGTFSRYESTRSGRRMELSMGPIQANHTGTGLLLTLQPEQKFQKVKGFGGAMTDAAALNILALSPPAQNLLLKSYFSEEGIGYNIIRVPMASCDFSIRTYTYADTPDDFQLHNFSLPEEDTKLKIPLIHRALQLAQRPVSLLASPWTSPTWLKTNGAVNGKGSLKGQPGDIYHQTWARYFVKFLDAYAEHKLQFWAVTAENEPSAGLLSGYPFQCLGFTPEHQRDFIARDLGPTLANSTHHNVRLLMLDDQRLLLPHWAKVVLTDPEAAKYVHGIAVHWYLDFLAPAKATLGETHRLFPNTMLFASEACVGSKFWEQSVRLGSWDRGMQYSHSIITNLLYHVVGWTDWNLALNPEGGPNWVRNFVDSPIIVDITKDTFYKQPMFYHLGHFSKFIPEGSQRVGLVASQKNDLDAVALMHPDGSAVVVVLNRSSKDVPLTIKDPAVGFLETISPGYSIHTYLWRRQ
In short: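 Normal human glucocerebrosidase (0.2 nM) with blue fluorogenic substrate (80 uM final) in citrate/phosphate pH 5.9 with 10mM sodium taurocholate, 0.01% tween-20; 40 min RT, NaOH/glycine stop; fluorescence Ex 365/Em 440; AC50 from a titration from 0.6 nM upwards.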

[2] = AP1 Signaling Pathway (AID 357; active = well fitted curve in either direction with a large enough effect, not every such curve was filed as active;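 note: ME-180 reporter cells stimulated with EGF at its EC50 level; % is set by controls: 0 for no effect and ±100 for the full control effect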); conditions: ME-180 AP-1-bla reporter, EGF-induced, beta-lactamase ratio, 5 h; at 7.69 µM (top of the series) unless noted
In short: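 Read-out was the 460nm/530nm emission ratio (excitation 405nm) after CCF4 loading for 2.5 hours at room temperature. Cells carried an AP-1-driven beta-lactamase reporter, were stimulated with EC50 EGF plus compound for 5 hours, and AC50 values came from titrations.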

[3] = target: Cytochrome P450 1A2 (Homo sapiens) (UniProt P05177); experiment: p450-cyp1a2 (AID 410; calls by dose curve; note: potency is the fitted concentration of half-maximal effect); conditions: recombinant CYP1A2, luciferin-ME demethylation, luminescence; series mostly up to 57 µM
Chain of Cytochrome P450 1A2 (Homo sapiens) (P05177 whole entry, looked up): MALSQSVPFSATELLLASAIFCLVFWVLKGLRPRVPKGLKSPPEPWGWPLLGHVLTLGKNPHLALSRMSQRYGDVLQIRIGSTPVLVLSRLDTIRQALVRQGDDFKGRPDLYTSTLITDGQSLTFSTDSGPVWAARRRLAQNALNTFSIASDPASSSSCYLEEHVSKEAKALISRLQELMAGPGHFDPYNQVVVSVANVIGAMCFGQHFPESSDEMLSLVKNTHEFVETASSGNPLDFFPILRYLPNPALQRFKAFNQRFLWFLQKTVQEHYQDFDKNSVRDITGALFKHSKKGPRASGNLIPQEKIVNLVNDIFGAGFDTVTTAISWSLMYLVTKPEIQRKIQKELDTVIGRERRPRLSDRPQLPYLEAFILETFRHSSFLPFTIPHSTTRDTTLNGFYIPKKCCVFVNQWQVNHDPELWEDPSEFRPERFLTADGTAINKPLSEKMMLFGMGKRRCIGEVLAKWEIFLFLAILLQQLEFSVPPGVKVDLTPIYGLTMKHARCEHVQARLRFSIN
In short: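 Read-out is luminescence from luciferin produced by CYP1A2 demethylation of Luciferin-ME (100uM, at Km). Detection reagent stopped the 60 min NADPH-dependent reaction; signals were normalized to 57 uM furafylline.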

[4] = NFAT Signaling Pathway (AID 444; active = well fitted curve in either direction with a large enough effect, not every such curve was filed as active;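 note: carbachol stimulus at about its EC50 of 1 µM final; % is set by controls: 0 for no effect and ±100 for the full control effect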); conditions: Jurkat NFAT-bla M1, carbachol, beta-lactamase ratio, 5 h; at 7.69 µM (top of the series) unless noted
In short: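 Read-out: CCF4 FRET ratio (460 nm/530 nm) after 1 h RT dye loading, used for %activity and AC50 from titration series. Cells: Jurkat NFAT-β-lactamase/M1 line, treated with compound plus 1 uM carbachol for 5 h, 37 °C.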

[5] = Stat Signaling Pathway (AID 446; active = well fitted curve in either direction with a large enough effect, not every such curve was filed as active;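 note: ME-180 cervical cancer cells given 40 pM IL-6 alongside compound; SIE-controlled beta-lactamase reporter measured as 460/530 nm FRET emission ratio; % is set by controls: 0 for no effect and ±100 for the full control effect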); conditions: ME-180 SIE beta-lactamase reporter, IL-6 stimulated, 5 h; at 7.69 µM (top of the series) unless noted
In short: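 Compound effects on IL-6-induced STAT reporter activity were measured in ME-180 cells. After overnight culture, cells were co-treated with 40 pM IL-6 for 5 hrs before beta-lactamase substrate loading at room temperature.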

[6] = target: Glucocorticoid receptor (Homo sapiens) (UniProt P04150); experiment: GR-GFP Redistribution (AID 450;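 active = compounds whose dose series gives a full or clear partial fitted curve of increased nuclear translocation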; note: potency is the fitted concentration of half-maximal effect); conditions: U2OS GR-GFP nuclear translocation, laser cytometry, 2 h
Chain of Glucocorticoid receptor (Homo sapiens) (P04150 whole entry, looked up, the tested form may be a part): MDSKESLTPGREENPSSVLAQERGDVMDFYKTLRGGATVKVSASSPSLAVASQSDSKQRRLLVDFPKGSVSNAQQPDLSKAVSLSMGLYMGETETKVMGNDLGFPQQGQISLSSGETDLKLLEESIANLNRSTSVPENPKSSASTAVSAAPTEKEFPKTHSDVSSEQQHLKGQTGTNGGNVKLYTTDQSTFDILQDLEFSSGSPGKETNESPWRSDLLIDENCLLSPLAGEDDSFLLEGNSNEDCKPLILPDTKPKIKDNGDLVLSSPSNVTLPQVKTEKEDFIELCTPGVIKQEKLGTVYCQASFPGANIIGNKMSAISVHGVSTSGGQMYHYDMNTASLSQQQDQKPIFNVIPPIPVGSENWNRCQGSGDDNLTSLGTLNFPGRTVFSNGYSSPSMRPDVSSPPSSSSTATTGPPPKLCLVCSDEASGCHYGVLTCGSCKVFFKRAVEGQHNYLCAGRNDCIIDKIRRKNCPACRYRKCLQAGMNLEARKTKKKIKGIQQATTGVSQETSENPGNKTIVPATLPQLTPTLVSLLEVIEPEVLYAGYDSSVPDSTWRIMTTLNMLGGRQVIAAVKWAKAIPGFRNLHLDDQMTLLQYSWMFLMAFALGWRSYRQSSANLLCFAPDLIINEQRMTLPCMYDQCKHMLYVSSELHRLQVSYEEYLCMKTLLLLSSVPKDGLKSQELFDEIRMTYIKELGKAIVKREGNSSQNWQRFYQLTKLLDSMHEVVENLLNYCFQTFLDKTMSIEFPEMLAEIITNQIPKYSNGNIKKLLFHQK

[7] = target: Glucocorticoid receptor (Homo sapiens) (UniProt P04150); experiment: GR-EFC Redistribution (AID 451; calls by dose curve; note: potency is the fitted concentration of half-maximal effect); conditions: CHO-K1 GR-EFC translocation, beta-gal luminescence, 2 h
In short: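 Translocation of GR-ED fusion to nuclear EA restores b-gal, read by luminescence after 1 h room-temperature detection. Engineered CHO-K1 biosensor cells, 1,000/well, exposed 2 h at 37 C to titrations up to 46 uM final.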

[8] = target: Mitogen-activated protein kinase 10 (Mus musculus) (UniProt Q61831); experiment: JNK3 AlphaScreen Assay (AID 530; active = well fitted curve in either direction with a large enough effect, not every such curve was filed as active;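 note: kinase came from lysate of stimulated human HepG2 cells; signal reports phosphorylation of biotinylated GST-cJun 1-79 at Ser73 with 10 µM ATP; % is set by controls: 0 for no effect and ±100 for the full control effect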); conditions: JNK3 lysate, c-Jun phosphorylation; series mostly up to 57.1 µM
In short: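 Kinase buffer: 20 mM Tris-HCl pH 7.6, 10 mM MgCl2, 1 mM DTT, 0.1 mM Na3VO4, 0.01% Tween-20; ATP 10 uM. Substrate biotin-GST-cJun(1-79), enzyme from activated HepG2 lysates. Detection by Ser73 phospho-antibody AlphaScreen.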

[9] = target: 3',5'-cyclic-AMP phosphodiesterase 4B (Homo sapiens) (UniProt Q07343); experiment: qHTS Assay for Inhibitors of PDE-IV (AID 607; active = well fitted activation curve with a large enough effect in the main read-out, with a control signal flat, not every such curve was filed as active; note: % of control where 0% means no effect); conditions: HEK293 ACTOne CNG channel cells, membrane potential fluorescence; series mostly up to 22.9 µM
Chain of 3',5'-cyclic-AMP phosphodiesterase 4B (Homo sapiens) (Q07343 whole entry, looked up): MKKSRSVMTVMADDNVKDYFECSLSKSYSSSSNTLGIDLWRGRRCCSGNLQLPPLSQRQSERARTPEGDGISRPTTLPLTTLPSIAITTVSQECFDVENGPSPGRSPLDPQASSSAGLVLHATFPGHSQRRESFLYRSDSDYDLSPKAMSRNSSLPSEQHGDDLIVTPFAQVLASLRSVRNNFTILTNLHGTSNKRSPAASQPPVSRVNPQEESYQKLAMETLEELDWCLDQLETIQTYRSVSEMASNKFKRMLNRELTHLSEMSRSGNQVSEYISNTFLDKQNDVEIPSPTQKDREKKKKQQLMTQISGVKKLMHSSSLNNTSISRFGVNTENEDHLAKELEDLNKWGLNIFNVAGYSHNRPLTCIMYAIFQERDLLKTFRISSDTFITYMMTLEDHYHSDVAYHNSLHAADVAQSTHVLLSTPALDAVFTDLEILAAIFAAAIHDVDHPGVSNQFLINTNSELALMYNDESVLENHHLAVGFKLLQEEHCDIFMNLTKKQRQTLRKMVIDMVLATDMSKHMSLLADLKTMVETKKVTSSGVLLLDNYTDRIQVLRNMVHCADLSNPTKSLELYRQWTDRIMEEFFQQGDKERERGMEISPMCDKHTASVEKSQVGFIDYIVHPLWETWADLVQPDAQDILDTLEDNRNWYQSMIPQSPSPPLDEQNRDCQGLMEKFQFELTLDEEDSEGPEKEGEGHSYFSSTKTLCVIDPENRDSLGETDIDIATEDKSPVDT
In short: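 ACTOne HEK293 cells carry a modified cAMP-gated CNG channel and express endogenous PDE4; plated 1000 cells/well, compounds up to 22.9 uM final. Membrane-potential dye fluorescence (ex 535/em 590) was read; parental cells received 10 uM forskolin + 100 uM RO 20-1724.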

[10] = Confirmation and Secondary Assay for Modulators of Hemoglobin Beta Chain Splicing at IVS2 654 locus (AID 910); conditions: HeLa EGFP-654 splicing reporter, GFP fluorescence, 48 h; series mostly up to 38.3 µM;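 note: HeLa cells stably carrying EGFP split by mutant beta-globin IVS2-654 intron; per-well total GFP intensity by laser scanning cytometry after 2-day treatment; % of control where 0% means no effect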
In short: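 Readout: per-well total peak green fluorescence (488 nm ex, 500–520 nm em) from objects 5–250 µm, reflecting correct splicing of an EGFP-654 reporter. Compounds were applied for 2 days at 37 °C to overnight-plated HeLa EGFP-654 cells; controls were DMSO and 500 nM IVS2-654 PNA.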

[11] = Confirmation and Secondary Assay for Modulators of Hemoglobin Beta Chain Splicing at IVS2 705 locus (AID 930); conditions: HeLa EGFP-705 splicing reporter, GFP fluorescence, 48 h; series mostly up to 38.3 µM;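 note: HeLa cells stably expressing the EGFP-705 splicing reporter; GFP fluorescence per well restored by corrected splicing of the IVS2-705 intron in EGFP; % of control where 0% means no effect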
In short: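 Stable HeLa line with EGFP disrupted by mutant beta-globin intron 2 (705). Overnight attachment, then 2 days of compound at 37C, 5% CO2. Signal: peak GFP intensity summed over objects 5-250 µm.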

[12] = qHTS Assay for Lipid Storage Modulators (AID 1519; calls by dose curve); conditions: Drosophila S3 cells, BODIPY lipid droplet/cell ratio, laser cytometry, cells loaded with oleic acid; for activity change, negative = inhibition: at 57.5 µM (top of the series)
In short: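 Cells seeded at 5,000 per well were treated with compounds over a concentration series and loaded with oleic acid (400 uM, as added). Lipid droplet fluorescence (488 nm excitation, 500-530 nm channel) was read by laser-scanning cytometry and normalized to 20 uM Triacsin C.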

[13] = target: Ubiquitin carboxyl-terminal hydrolase 1 (Homo sapiens) (UniProt O94782); experiment: Inhibitors of USP1/UAF1: Pilot qHTS (AID 504865); conditions: purified USP1/UAF1, Ub-rhodamine cleavage fluorescence; series mostly up to 54.9 µM;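 note: rhodamine fluorescence freed from ubiquitin-rhodamine substrate followed over time; top concentration of the series differs between compounds; % is set by controls: 0 for no effect and ±100 for the full control effect; nearly all actives have a fitted effect of over 35% in size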
Chain of Ubiquitin carboxyl-terminal hydrolase 1 (Homo sapiens) (O94782 whole entry, looked up): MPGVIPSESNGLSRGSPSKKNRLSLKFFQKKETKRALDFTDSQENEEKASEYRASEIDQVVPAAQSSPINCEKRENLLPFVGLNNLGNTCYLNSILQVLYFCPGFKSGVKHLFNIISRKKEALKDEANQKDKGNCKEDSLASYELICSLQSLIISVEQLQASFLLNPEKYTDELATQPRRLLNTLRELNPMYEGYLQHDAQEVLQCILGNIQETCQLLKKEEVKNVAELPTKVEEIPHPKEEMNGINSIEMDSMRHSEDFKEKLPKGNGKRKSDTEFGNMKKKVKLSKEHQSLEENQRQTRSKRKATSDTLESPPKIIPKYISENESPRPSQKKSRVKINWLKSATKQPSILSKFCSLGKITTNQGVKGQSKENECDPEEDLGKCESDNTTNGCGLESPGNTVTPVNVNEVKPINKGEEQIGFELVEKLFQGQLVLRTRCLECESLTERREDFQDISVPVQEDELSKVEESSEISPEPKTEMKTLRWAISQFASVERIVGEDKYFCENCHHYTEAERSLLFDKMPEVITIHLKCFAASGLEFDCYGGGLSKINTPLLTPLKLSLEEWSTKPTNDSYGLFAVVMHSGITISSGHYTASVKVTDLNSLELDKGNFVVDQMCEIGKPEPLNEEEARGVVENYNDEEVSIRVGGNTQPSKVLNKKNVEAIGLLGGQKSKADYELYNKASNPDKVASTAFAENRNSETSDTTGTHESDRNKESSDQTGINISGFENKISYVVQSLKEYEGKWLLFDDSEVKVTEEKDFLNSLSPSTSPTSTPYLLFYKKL
In short: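 Enzyme-free wells gave the negative control, while test wells held 1nM USP1/UAF1 preincubated with compound for 15 min at room temperature. Ub-Rho at 150nM final started the reaction, and fluorescence at 480/540 nm was recorded kinetically.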

[14] = Primary qHTS for small molecule stabilizers of the endoplasmic reticulum resident proteome: Secreted ER Calcium Modulated Protein (SERCaMP) assay (AID 1508630); conditions: SH-SY5Y GLuc-SERCaMP (Gaussia luciferase released on ER calcium loss) secretion, thapsigargin, luminescence; series mostly up to 38.4 µM; note: % is set by controls: 0 for no effect and ±100 for the full control effect
In short: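 The SH-SY5Y reporter protocol was run at 3 concentrations up to 38.3 uM (primary) or 11 concentrations (follow-up): 16 h compound, 100 nM thapsigargin for 4 h, then extracellular luciferase luminescence.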

[15] = target: Cytochrome P450 3A4 (Homo sapiens) (UniProt P08684); experiment: qHTS Assay for Inhibitors and Substrates of Cytochrome P450 3A4 (AID 884); conditions: recombinant CYP3A4, Luciferin-PPXE luminescence; series mostly up to 57.1 µM; note: potency is the fitted concentration of half-maximal effect; nearly all actives have a fitted effect of over 50% in size
Chain of Cytochrome P450 3A4 (Homo sapiens) (P08684 whole entry, looked up): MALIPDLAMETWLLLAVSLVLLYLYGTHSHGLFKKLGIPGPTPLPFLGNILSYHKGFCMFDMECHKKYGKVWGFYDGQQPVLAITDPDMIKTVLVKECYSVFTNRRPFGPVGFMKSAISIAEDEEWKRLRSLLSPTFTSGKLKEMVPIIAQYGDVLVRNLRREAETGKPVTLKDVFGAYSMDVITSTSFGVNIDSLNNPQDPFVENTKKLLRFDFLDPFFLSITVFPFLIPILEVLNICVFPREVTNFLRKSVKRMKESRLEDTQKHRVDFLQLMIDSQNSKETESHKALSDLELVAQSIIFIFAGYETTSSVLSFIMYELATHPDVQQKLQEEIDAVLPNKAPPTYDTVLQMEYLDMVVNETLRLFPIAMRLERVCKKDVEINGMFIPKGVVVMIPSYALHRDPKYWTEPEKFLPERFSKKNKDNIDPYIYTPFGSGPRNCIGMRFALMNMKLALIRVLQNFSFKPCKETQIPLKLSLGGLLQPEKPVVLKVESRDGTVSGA
In short: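 Luminescent readout of luciferin produced by CYP3A4 (20 nM) dealkylation of Luciferin-PPXE, 25 uM (its KM). NADPH-driven reaction ran 60 min at RT after 10 min compound preincubation; data scaled to 57 uM ketoconazole as 100% inhibition.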

[16] = target: Cytochrome P450 3A4 (Homo sapiens) (UniProt P08684); experiment: qHTS Assay for Activators of Cytochrome P450 3A4 (AID 885); conditions: recombinant CYP3A4, Luciferin-PPXE luminescence, 60 min; series mostly up to 57.1 µM; note: nearly all actives have a fitted effect of over 65% in size
In short: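 CYP3A4 activity: Luciferin-PPXE O-dealkylation, 25uM substrate, 200mM KPO4, RT throughout. Read-out is luciferase luminescence; higher values reflect activation.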

[17] = qHTS Assay for Identification of Small Molecule Agonists for Hypoxia Response Element Signaling Pathway (AID 914; active = well fitted activation curve with a large enough effect in the signal ratio, with a control signal flat, not every such curve was filed as active; the % refers to the signal ratio; note: % of control where 0% means no effect); conditions: ME-180 (cervical carcinoma) HRE-bla reporter, beta-lactamase ratio, CoCl2, 17 h; activation: stronger effect = higher value
In short: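 Reporter activity (beta-lactamase, CCF4 460nm/530nm ratio) in HRE-bla ME-180 cells is recorded after 17 h compound exposure with EC50 CoCl2 at 37 degrees Celsius. AC50 values come from titration data.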

[18] = measured here: cell count channel max response
[19] = measured here: lipid channel max response

SMILES | Potency [1] | activity change, negative = inhibition [2] | Potency [3] | activity change, negative = inhibition [4] | activity, negative = inhibition [5] | Potency [6] | Potency [7] | outcome [8] | Potency [9] | outcome [10] | outcome [11] | activity change, negative = inhibition [12] | max response [12, 18] [%] | max response [12, 19] [%] | Potency [13] | Potency [14] | Potency [15] | Potency [16] | activation [17]
CNc1ccnc(-c2ccccc2CN(C)C)n1 | > 11.4 µM (inactive) | -3.79% (inactive) | 12.6 µM (active) | -12.6% (inactive) | -6.7% (inactive) | > 46 µM (inactive) | > 46 µM (inactive) | inactive | inactive | inactive | inactive | 2.03% (inactive) | -5.53 | 2.14 | inactive | inactive |  |  | 
c1cncc(-c2cncnc2-n2ccnc2)c1 | > 11.4 µM (inactive) | 7.52% (inactive) | 20 µM (active) | -6.63% (inactive) | 0.845% (inactive) | > 46 µM (inactive) | > 46 µM (inactive) | inactive | inactive | inactive | inactive | 7.84% (inactive) | 7.56 | 17.5 | inactive | inactive | 7.94 µM (active) | inactive | 
CNc1ncncc1-c1ccccc1OC | > 11.4 µM (inactive) | -10.6% (inactive) | 1.58 µM (active) | 8.73% (inactive) | 6.99% (inactive) | > 46 µM (inactive) | > 46 µM (inactive) | inactive | inactive | inactive | inactive | 5.61% (inactive) | 8.32 | 13.5 | inactive | inactive |  | inactive | 5.66% (inactive)
